According to PubChem BioAssay AID588453 (National Center for Advancing Translational Sciences (NCATS), 2011):
Several values for one entry are separate records, joined by “and”; a condition that tells them apart may be missing. Equal entries are not always repeated. About 4,000 (1%) of roughly 390,000 compounds were called active. A call without a number means that no potency is given here. Roughly 4% stayed inconclusive and do not appear here. Calls follow the shape of the dose curve; as a rule, active = well fitted inhibition curve with a large enough effect; inconclusive = small, poorly fitted or top-dose-only effect; inactive = no such curve, though single readings can be large or run the other way. This excerpt belongs to a sample that is enriched for actives. Some compounds were tested as several samples or in several runs, with calls that do not always agree.

molecular target: Thioredoxin reductase 1, cytoplasmic (Rattus norvegicus) (UniProt O89049); assay: qHTS Assay for Inhibitors of Mammalian Selenoprotein Thioredoxin Reductase 1 (TrxR1): qHTS; settings: recombinant rTrxR1, NADPH fluorescence consumption, selenite substrate; series mostly up to 114 µM; also: nearly all actives have a fitted effect of over 65% in size
Outline: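 Rat TrxR1 (90 nM in the dispensed reagent) was pre-reduced with 400 uM NADPH for 5 min at room temperature, then incubated with compound for 15 min. After 400 uM selenite was added, NADPH fluorescence (Ex 340/Em 450 nm) was followed for 8 min.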
Potency is read from the fitted curve at half-maximal effect.

Thioredoxin reductase 1, cytoplasmic (Rattus norvegicus), sequence (O89049 whole entry, looked up): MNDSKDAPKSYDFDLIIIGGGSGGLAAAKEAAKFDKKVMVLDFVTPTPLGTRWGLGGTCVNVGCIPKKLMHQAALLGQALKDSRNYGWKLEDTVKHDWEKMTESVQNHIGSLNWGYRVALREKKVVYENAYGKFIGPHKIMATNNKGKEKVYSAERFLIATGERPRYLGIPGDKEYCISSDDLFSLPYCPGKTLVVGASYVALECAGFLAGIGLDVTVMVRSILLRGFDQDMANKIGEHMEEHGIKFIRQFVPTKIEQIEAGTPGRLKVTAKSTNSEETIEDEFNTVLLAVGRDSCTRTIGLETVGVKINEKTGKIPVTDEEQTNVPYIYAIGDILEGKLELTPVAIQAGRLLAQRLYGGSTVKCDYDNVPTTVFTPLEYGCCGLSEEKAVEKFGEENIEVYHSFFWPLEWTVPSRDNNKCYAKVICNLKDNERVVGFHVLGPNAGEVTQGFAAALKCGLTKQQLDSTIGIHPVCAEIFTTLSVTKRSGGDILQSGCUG

SMILES	Potency
O=C(NCCc1ccccc1)c1ccc2c(c1)N(Cc1ccccc1)C(=O)c1ccccc1S2(=O)=O	inactive
CCn1cc(CN2CCC(n3nccc3NC(=O)CCCc3ccccc3)CC2)c(C)n1	inactive
Cc1nnc(SCc2cc(=O)[nH]c(N3CCN(Cc4ccccc4)CC3)n2)s1	inactive
O=C1CCC[C@@H]2C[C@@]3(C[C@@H]4CCN1[C@H]24)Nc1ccccc1NC3=NCc1ccccc1	inactive
COc1c(O)ccc2c1CN1CCc3cc4c(cc3C1C2)OCO4 (stereo not drawn)	50.1 µM (active)
O=C1c2ccccc2C(=O)N1c1ccc(S(=O)(=O)N2CCOCC2)c2ccccc12	inactive
COc1ccc(CCNC(=O)Cn2c(=O)n(-c3ccccc3)c(=O)c3c(C)c(C)sc32)cc1OC	inactive
COc1ccc(N2C(=O)/C(=C\c3ccco3)N=C2SCC(N)=O)cc1Cl	inactive
CCc1ccccc1NC(=O)c1ccc2nc(CCc3ccccc3)oc2c1	inactive
CCOc1cccc(C(=O)Nc2nnc(S(=O)(=O)N(C)c3ccc(C)cc3)s2)c1	inactive
CNC(=O)NC(=O)CSc1nnc(-c2ccc(F)cc2)n1CC1CCCO1 (stereo not drawn)	inactive
CN(Cc1ccco1)S(=O)(=O)c1nnc(NC(=O)c2ccccc2)s1	inactive and 17.8 µM (active)
Cc1ccccc1-c1nc(CS(=O)(=O)CC(=O)NC(C)c2ccccc2)c(C)o1 (stereo not drawn)	inactive
Cn1cnc([N+](=O)[O-])c1Nc1ccccc1O	inactive
NC(=O)CC[C@@H]1NC(=O)[C@@H]2CCCN2C(=O)c2cc([N+](=O)[O-])cc(F)c2NCCC[C@@H](C(N)=O)NC1=O	12.6 µM (active)
CN(C)Cc1cn(-c2ccccc2)nc1-c1ccccc1	inactive
COCOc1cc(O)c(C(=O)/C=C/c2ccc(OCOC)c(OCOC)c2)c(OCOC)c1	inactive
CN(C)c1cccc2ccccc12	inactive
Cc1ccc(C(=O)Nc2ccc3[nH]c(=O)c(=O)[nH]c3c2)cc1	inactive
Cc1ccc(C)c(NC(=O)Cn2ccn(-c3ccc(F)cc3)c(=O)c2=O)c1	inactive
Cc1ccc(C)c2sc(NC(=O)c3ccc(S(=O)(=O)N4CCCC4)cc3)nc12	inactive
O=C(Nc1ccc(Br)cc1)c1ccc(Br)c(S(=O)(=O)NCc2ccccc2)c1	inactive
CCn1cc(C(=O)NCc2ccccc2)c(=O)c2cc(S(=O)(=O)N3CCCCC3)ccc21	inactive
Cc1scc(C(=O)NNC(=S)NCC(C)C)c1C	inactive
OCCNc1ncnc2oc(-c3ccco3)c(-c3ccco3)c12	50.1 µM (active)

SMILES	Potency
Cc1ccc(Cn2c(=O)n(Cc3nc(-c4ccccc4)no3)c(=O)c3cc4c(cc32)OCO4)cc1	inactive
Cc1c(Cl)cccc1NC(=O)C1CCCN(c2ncnc3onc(C)c23)C1 (stereo not drawn)	inactive
COc1cccc(CNC(=O)CCc2nc(-c3ccc(C)cc3)no2)c1	inactive
COc1ccc(CCN2C(=O)C3CC=C(C)CC3C2=O)cc1OC (stereo not drawn)	inactive
CCc1ccc(CNC(=O)c2cc3cc4ccc(OC)cc4nc3o2)cc1	inactive
COC(=O)c1cc(NC(=O)c2cnc(SC)nc2-c2ccccc2)cc(C(=O)OC)c1	inactive
CC(=O)/C(C)=N/O	inactive
Cc1ccc(S(=O)(=O)c2nnn3c2nc(N2CCN(c4ccccc4F)CC2)c2cc(Cl)ccc23)cc1C	inactive
Cn1cnc([N+](=O)[O-])c1Sc1n[nH]c(N)n1	12.6 µM (active)
CCn1c(/C=C/c2ccc([N+](=O)[O-])o2)nc2ccccc2c1=O	3.16 µM (active)
COc1ccc(CC(=O)NCc2nnc(SCC(=O)Nc3nccs3)n2C)cc1	inactive
Oc1ccc(Cn2cc[nH]c2=S)cc1	inactive
COc1ccc(-c2onc(C)c2C)cc1S(=O)(=O)NCCc1ccccc1	inactive
COc1ccccc1CNC(=O)C(Cc1ccccc1)NS(=O)(=O)c1ccc2c(c1)oc(=O)n2C (stereo not drawn)	inactive
Cc1c(Cl)cccc1NC(=O)Cn1cc(C(=O)c2cccs2)c2ccccc21	inactive
COc1ccc(CN2C(=O)CC(Cc3ccc(C)cc3)C2=O)cc1OC (stereo not drawn)	inactive
COc1cc(COCC(O)CN2CCN(Cc3ccc4c(c3)OCO4)CC2)cc(OC)c1OC (stereo not drawn)	inactive
Cc1nc2ccc(S(=O)(=O)N(CC(=O)Nc3ccc(F)cc3)Cc3ccccc3)cc2s1	inactive
N#CCCN1CCN(S(=O)(=O)c2ccc(S(=O)(=O)N3CCCC3)cc2)CC1	inactive
Cc1ccc(C2C=C(c3ccc(Cl)cc3)Nc3nc(NC(=O)CCC(=O)O)nn32)cc1 (stereo not drawn)	inactive
Cc1cc(O)ccc1NC1=CC(=O)CC(C)(C)C1	inactive
O=C(NC(=S)Nc1ccc(Br)cc1F)C1CCCCC1	inactive
CCc1ccc(NC(=O)N2CCN(C(=O)c3nsc4ccccc34)CC2)cc1	inactive
COc1ccc(C(=O)C2CCCN(C(=O)c3ccc(OC)o3)C2)c(C)c1 (stereo not drawn)	39.8 µM (active)
O=C(O)C1CC=CC2CCN(C3CCCCC3)C(=O)C21 (stereo not drawn)	inactive

SMILES	Potency
COc1cccc(NC(=O)COC(=O)/C=C/c2ccco2)c1	39.8 µM (active)
CC(=O)Nc1ccc(NC(=O)CSc2nnc3c4cc(Br)ccc4n(C)c3n2)cc1	inactive
c1ccc(C2c3[nH]c4ccccc4c3CCN2Cc2cccn2-c2cccnc2)nc1 (stereo not drawn)	50.1 µM (active)
COc1ccc(NC(=O)CSc2nc3ccccc3[nH]2)cc1	inactive
O=C1Oc2ccccc2C(=O)/C1=C/c1ccccc1O	11.2 µM (active)
CCOC(=O)N1CCc2c(sc3c2c(=O)n(-c2ccc(CC)cc2)c(=O)n3C)C1	inactive
Cc1ccc(SC(=O)COc2ccc(C)c(C)c2)cc1	8.91 µM (active)
CCN(CC)/[N+]([O-])=N/Oc1cc(O/[N+]([O-])=N/N2CCCC2CO)c([N+](=O)[O-])cc1[N+](=O)[O-] (stereo not drawn)	inactive
CCOc1ccc(C(=O)N2CCN(CCc3ccccn3)CC2)cc1	inactive
O=[N+]([O-])c1ccc(N/N=C2/CCCCC2c2ccccn2)c([N+](=O)[O-])c1 (stereo not drawn)	3.55 µM (active)
CCOC(=O)N1CCN(C(c2cccnc2)c2ccc3cccnc3c2O)CC1 (stereo not drawn)	0.398 µM (active)
CCOc1cc(CNC(=O)c2sc3ncnc(N(C)C4CCCCC4)c3c2C)ccc1OC	inactive
Cc1ccccc1CN1CCN(CC(=O)NCc2ccccn2)C1=O	inactive
CN(CCC#N)c1ccc(C=O)cc1	inactive
O=C(Cn1c(=O)n(-c2ccc(F)cc2)c(=O)c2sc3ccccc3c21)NC1CCCC1	inactive
CCc1ccccc1NS(=O)(=O)c1ccc2nc(-c3ccccc3)[nH]c2c1	inactive
COC(=O)C1=C(C(=O)OC)[C@@H]2N(Cc3ccccc3)c3ccccc3[C@@]23C[C@@H](C(=O)OC)N(S(=O)(=O)c2ccc(C(F)(F)F)cc2)C3=N1	inactive
O=C(c1ccc2c(c1)OCO2)N1CCNc2ccccc2C1	inactive
CCOC(=O)c1ccc(N2C(=O)CC(N3CCC(C(=O)OCC)CC3)C2=O)cc1 (stereo not drawn)	inactive
COc1cccc(C2CC(c3ccccc3)=NN2S(=O)(=O)c2ccccc2)c1OC (stereo not drawn)	inactive
COc1ccc(-n2c(SCC(=O)Nc3ccc(Cl)c(C)c3)nc3n[nH]c(C)c3c2=N)cc1	inactive
O=C(O)CCc1cccnc1	inactive
COC(=O)C1=C(C)N(C(C)c2ccccc2)C(=O)/C1=C\c1ccco1 (stereo not drawn)	28.2 µM (active)
Cc1cccc(C(CC(=O)NCC2(c3ccccc3)CCCC2)c2ccccc2)c1O (stereo not drawn)	inactive
CCOC(=O)c1c(C)oc2nc(C)nc(N(CC(C)C)CC(C)C)c12	inactive

SMILES	Potency
COc1ccc(CNC(=O)Cn2nnc(-c3ccc(S(C)(=O)=O)cc3)n2)cc1	inactive
OC(CBr)CN1CCCCC1 (stereo not drawn)	inactive
COc1ccc(OC)c(NC(=O)Cn2c(=O)n(Cc3ccccc3)c(=O)c3ccccc32)c1	inactive
CC1(C)CC(=O)C=C(NCc2ccncc2)C1	inactive
Cc1ccccc1CN1C[C@@H]2C[C@@H](c3ccc4nsnc4c3)N3CCC[C@@]23C1=O	inactive
CCN(CC)S(=O)(=O)c1nnc(NC(=O)COc2ccccc2Cl)s1	inactive
Cc1ccc(-n2c(=O)cc(N3CCN(Cc4ccccc4)CC3)[nH]c2=O)cc1	inactive
CCOC(=O)c1c(NC(=O)c2ccc(S(=O)(=O)N(CC)CC)cc2)sc2c1CCCCC2	inactive
CC(C)(C)OC(=O)N1CCC(c2c(C(=O)NCCc3ccsc3)cnn2-c2ccc(F)cc2F)CC1	inactive
CCN1CCC2(CC1)N=C(c1ccc(F)cc1)C(=S)N2C(=O)c1ccc(C)cc1	15.8 µM (active)
Cc1nccc(-c2ccc(-n3c(C)ccc3C)cc2)n1	79.4 µM (active)
O=C(/C=C/c1ccc([N+](=O)[O-])o1)NNC(=O)c1ccc(F)cc1	3.16 µM (active)
CN(C)/C=C1\C=C(c2ccccc2)OC1=O	28.2 µM (active)
Cc1ccc(CNC(=O)CCNS(=O)(=O)c2ccc3c(c2)oc(=O)n3C)cc1	inactive
O=C(Nc1nnc(C2CC(=O)N(c3ccc(Cl)cc3)C2)s1)c1ccco1 (stereo not drawn)	inactive
Cn1c(=O)c(C(=O)O)nn(-c2ccccc2)c1=O	inactive
COc1cc(OC)c(OC)cc1/C=C1\C=Cc2ccccc21	inactive
CN(C)c1ccc(/C=C/c2c3ccccc3nc3ccccc23)cc1	inactive
COc1ccccc1-n1c(-c2cc(-c3ccco3)[nH]n2)n[nH]c1=S	44.7 µM (active)
CC/C=C/C(=O)N1CC2(CC(c3cccc(NC(=O)CC)c3)=NO2)C[C@H]1C(N)=O (stereo partly drawn)	inactive
CCCCOC(=O)CNc1nnc(SCC(=O)OCC)[nH]c1=O	11.2 µM (active)
CC(C)(C)c1ccc(C(=O)C[n+]2cccc3cc(Cl)ccc32)cc1	inactive
CCOc1ccccc1NC(=O)CCS(=O)(=O)c1cccc2nsnc12	inactive
